According to PubChem BioAssay (NCATS):
Results filed as inconclusive are left out. Active and inactive are the calls of the source. The call rests on the fitted dose curve; in most records, active means well fitted curve in the direction sought with a large enough effect; inconclusive means small, poorly fitted or top-dose-only effect, or another doubt; inactive means no such curve, though single readings can be large; an effect the other way counts as inactive or inconclusive.

Assays:
[1] = target: Rap guanine nucleotide exchange factor 3 (Homo sapiens) (UniProt O95398); assay: Confirmatory qHTS for antagonist of cAMP-regulated guanine nucleotide exchange factor 3 (EPAC1) (AID 1645880); further: nearly all actives have a fitted effect of over 55% in size; further: potency means the concentration at half of the fitted maximal effect
Sequence of Rap guanine nucleotide exchange factor 3 (Homo sapiens) (O95398 whole entry, looked up): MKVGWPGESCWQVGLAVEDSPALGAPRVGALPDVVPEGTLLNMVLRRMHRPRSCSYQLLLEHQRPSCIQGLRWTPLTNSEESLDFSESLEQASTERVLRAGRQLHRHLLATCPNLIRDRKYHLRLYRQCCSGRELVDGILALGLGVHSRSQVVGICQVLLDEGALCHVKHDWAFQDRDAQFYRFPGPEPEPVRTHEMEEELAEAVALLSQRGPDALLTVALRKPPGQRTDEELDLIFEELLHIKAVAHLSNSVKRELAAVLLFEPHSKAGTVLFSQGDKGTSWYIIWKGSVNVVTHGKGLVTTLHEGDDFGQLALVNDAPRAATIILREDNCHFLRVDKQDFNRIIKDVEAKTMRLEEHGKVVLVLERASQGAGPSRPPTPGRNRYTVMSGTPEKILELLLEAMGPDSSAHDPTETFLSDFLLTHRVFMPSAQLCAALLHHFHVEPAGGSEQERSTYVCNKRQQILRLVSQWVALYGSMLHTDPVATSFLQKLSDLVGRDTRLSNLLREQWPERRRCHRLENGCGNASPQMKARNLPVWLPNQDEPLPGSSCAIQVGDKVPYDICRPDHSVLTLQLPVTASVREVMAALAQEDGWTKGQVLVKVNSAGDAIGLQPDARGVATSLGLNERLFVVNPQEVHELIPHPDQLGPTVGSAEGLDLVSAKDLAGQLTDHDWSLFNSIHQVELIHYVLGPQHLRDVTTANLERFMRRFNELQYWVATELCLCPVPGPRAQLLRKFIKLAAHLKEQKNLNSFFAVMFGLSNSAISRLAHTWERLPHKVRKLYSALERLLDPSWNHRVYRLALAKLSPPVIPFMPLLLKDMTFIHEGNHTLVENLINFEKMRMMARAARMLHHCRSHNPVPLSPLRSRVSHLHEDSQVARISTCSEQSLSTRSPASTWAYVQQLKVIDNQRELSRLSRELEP
In short: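 Released BODIPY-GDP fluoresces less than Rap1-bound BODIPY-GDP; the signal is followed at 480/540 nm at 5-min intervals over 30 min, after 5 min at room temperature. Reactions contain 100 nM EPAC1, 250 nM RAP1B-BODIPY-GDP and 50 uM GDP; results are normalized to ATA and DMSO.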

[2] = target: Rap guanine nucleotide exchange factor 3 (Homo sapiens) (UniProt O95398); assay: Confirmatory qHTS for agonist of cAMP-regulated guanine nucleotide exchange factor 3 (EPAC1) (AID 1645881); further: nearly all actives have a fitted effect of over 75% in size; further: potency means the concentration at half of the fitted maximal effect;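 on activation: EPAC1 catalysed release of BODIPY-GDP from Rap1B seen as fluorescence loss; 100% = effect of cAMP agonist control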
[3] = target: Rap guanine nucleotide exchange factor 4 (Homo sapiens) (UniProt Q8WZA2); assay: Confirmatory qHTS for agonist of cAMP-regulated guanine nucleotide exchange factor 4 (EPAC2) (AID 1645884);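 further: nucleotide exchange releases bodipy-GDP from Rap1 and this lowers its fluorescence; nearly all actives have a fitted effect of over 65% in size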; further: potency means the concentration at half of the fitted maximal effect; on activation: on the % scale 0 is the no-effect control and ±100 the full control effect
Sequence of Rap guanine nucleotide exchange factor 4 (Homo sapiens) (Q8WZA2 whole entry, looked up): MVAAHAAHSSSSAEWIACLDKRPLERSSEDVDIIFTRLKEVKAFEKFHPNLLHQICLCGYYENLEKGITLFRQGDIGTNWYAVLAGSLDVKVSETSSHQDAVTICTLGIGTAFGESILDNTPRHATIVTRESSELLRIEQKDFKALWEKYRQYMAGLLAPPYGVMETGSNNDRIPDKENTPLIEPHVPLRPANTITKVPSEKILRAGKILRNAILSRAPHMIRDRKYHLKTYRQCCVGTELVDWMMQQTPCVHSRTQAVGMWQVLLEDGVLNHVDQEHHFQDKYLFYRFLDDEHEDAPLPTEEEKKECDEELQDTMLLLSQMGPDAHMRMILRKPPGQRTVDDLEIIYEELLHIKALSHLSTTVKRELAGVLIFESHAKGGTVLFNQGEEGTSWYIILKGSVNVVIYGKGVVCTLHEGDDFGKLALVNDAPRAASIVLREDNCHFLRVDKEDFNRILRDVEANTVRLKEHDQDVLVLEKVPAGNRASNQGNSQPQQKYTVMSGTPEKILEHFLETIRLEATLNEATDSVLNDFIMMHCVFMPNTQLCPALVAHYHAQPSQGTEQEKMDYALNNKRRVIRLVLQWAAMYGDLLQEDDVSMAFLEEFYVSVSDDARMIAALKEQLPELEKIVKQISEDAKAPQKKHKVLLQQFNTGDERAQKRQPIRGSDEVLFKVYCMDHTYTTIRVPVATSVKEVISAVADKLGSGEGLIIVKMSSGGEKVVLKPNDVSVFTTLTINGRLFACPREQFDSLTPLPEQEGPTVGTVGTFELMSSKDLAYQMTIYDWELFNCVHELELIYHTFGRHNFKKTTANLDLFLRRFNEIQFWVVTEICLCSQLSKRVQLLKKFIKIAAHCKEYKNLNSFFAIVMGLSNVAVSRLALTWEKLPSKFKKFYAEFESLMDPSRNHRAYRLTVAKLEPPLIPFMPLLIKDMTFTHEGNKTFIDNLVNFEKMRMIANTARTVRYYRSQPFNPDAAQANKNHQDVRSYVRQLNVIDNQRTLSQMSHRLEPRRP

[4] = target: Rap guanine nucleotide exchange factor 4 (Homo sapiens) (UniProt Q8WZA2); assay: Confirmatory qHTS for antagonist of cAMP-regulated guanine nucleotide exchange factor 4 (EPAC2) (AID 1645885); further: nearly all actives have a fitted effect of over 25% in size; further: potency means the concentration at half of the fitted maximal effect; on activity change, negative = inhibition: on the % scale 0 is the no-effect control and ±100 the full control effect
[5] = target: Rap guanine nucleotide exchange factor 3 (Homo sapiens) (UniProt O95398); assay: Counterscreen qHTS for antagonist of cAMP-regulated guanine nucleotide exchange factor 3 (EPAC1) (AID 1645888); further: % of control where 0% means no effect
In short: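 Measured: fluorescence of BODIPY-GDP bound to Rap1B, which falls as exchange proceeds. Conditions include 50 uM competing GDP, 5 and 30 min reads, and a later cAMP challenge for antagonist detection.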

COc1ccc(OC)c(Nc2ncc3c(n2)CCN(Cc2cc(OC)c(OC)c(OC)c2)C3)c1
inactive: Potency [1] | Potency [2] | Potency [3] | Potency [4] | Potency [5]

N#CC1=C(N)SC(N)=C(C#N)C1c1cccc(Oc2ccccc2)c1
active: Potency [1] 67.5 µM
inactive: Potency [2] | Potency [3] | Potency [4] | Potency [5]

CCOC(=O)Cn1c(-c2cccs2)cc2cc(Cl)ccc21
inactive: Potency [1] | Potency [2] | Potency [3] | outcome [4] inactive [at 12.7 µM] | Potency [5]

Cc1ccccc1NC1=C/C(=N\S(=O)(=O)c2ccc(C(=O)O)cc2)c2ccccc2C1=O
inactive: Potency [2] | activation [3] 1.42% [at 17.1 µM, percent relative to cAMP agonist control] | Potency [4] | activity change, negative = inhibition [5] -15% [at 30.8 µM]
active: Potency [1] 14.1 µM

CCC(C)Sc1c(C(C)C)cnc2c1c(=O)n(C)c(=O)n2C (stereo not given)
inactive: Potency [1] | Potency [2] | Potency [3] | Potency [4] | Potency [5]

Cc1ccc(C2=N/C(=C\c3c(C)nn(-c4ccccc4)c3N3CCCC3)C(=O)O2)cc1
inactive: Potency [1] | Potency [2] | Potency [3] | Potency [5]
active: Potency [4] 15.1 µM

COc1ccc(-n2ccn(Cc3ccccc3Cl)c(=O)c2=O)cc1OC
inactive: Potency [1] | Potency [2] | Potency [3] | Potency [4] | Potency [5]

CCc1cccc2sc(N3CCN(C(=O)C4CC4)CC3)nc12
inactive: Potency [1] | Potency [2] | Potency [3] | outcome [4] inactive [at 12.7 µM] | Potency [5]

C=CCOc1ccc(C=NNc2ccc(S(=O)(=O)Nc3ccccc3C(=O)O)cc2[N+](=O)[O-])cc1OC
inactive: Potency [2] | Potency [3] | Potency [4] | Potency [5]
active: Potency [1] 7.57 µM

CC(C)Cc1csc(NC(=O)c2ccc(Cl)cc2)c1C(=O)O
inactive: Potency [1] | Potency [2] | activation [3] 0% [at 17.1 µM, percent relative to cAMP agonist control] | Potency [4] | activity change, negative = inhibition [5] -11.2% [at 30.8 µM]

CSC1=NC2(CCN(C(=O)NC3CCCCC3)CC2)N=C1c1ccc(C)cc1
inactive: Potency [1] | Potency [2] | Potency [3] | Potency [4] | Potency [5]

CCSc1nc2ccccc2c(=O)n1C1CCOC(C)(C)C1 (stereo not given)
inactive: Potency [1] | Potency [2] | Potency [3] | Potency [4] | Potency [5]

COc1cccc2sc(N3CCN(c4nc5ccccc5s4)CC3)nc12
inactive: Potency [1] | Potency [2] | activation [3] 2.2% [at 17.1 µM, percent relative to cAMP agonist control] | Potency [4] | activity change, negative = inhibition [5] -13.4% [at 30.8 µM]

CCOC(=O)CSc1ccc2nnc(-c3ccccc3)n2n1
inactive: Potency [1] | Potency [2] | activation [3] 7.87% [at 17.1 µM, percent relative to cAMP agonist control] | Potency [4] | activity change, negative = inhibition [5] -6.6% [at 30.8 µM]

CN1C(=O)Cc2cc(S(=O)(=O)N3CCN(c4ccccc4F)CC3)ccc21
inactive: Potency [1] | Potency [2] | Potency [3] | Potency [4] | Potency [5]

O=C(OCC(=O)N1CCCC1=O)c1cc(Cl)ccc1O
inactive: Potency [1] | Potency [2] | Potency [3] | Potency [4] | Potency [5]

CCCN(CCC)Cc1cc(=O)oc2cc(C)cc(C)c12
inactive: Potency [1] | Potency [2] | Potency [3] | Potency [5]
active: Potency [4] 12 µM

Cc1ccc(NC(=O)c2ccc(Cl)c(S(=O)(=O)N3CCc4ccccc43)c2)nc1
inactive: Potency [1] | Potency [2] | Potency [3] | Potency [4] | Potency [5]

CCOC(=O)[C@H]1Nc2ccc(Cl)cc2[C@@H]2[C@H]1C1CC(c3ccccc31)N2C(=O)OCc1ccccc1 (stereo not given in full)
inactive: Potency [1] | Potency [2] | activation [3] 1.97% [at 17.1 µM, percent relative to cAMP agonist control] | Potency [4] | activity change, negative = inhibition [5] 4.44% [at 30.8 µM]

CC1(C(=O)NS(=O)(=O)c2ccc(Cl)s2)CCN1C(=O)C1(c2ccc(Cl)cc2)CC1 (stereo not given)
inactive: Potency [2] | activation [3] 0% [at 17.1 µM, percent relative to cAMP agonist control] | Potency [4] | activity change, negative = inhibition [5] -17.9% [at 30.8 µM]
active: Potency [1] 14.1 µM

O=C(Nc1ccccn1)c1cccc(S(=O)(=O)N2CCc3ccccc3C2)c1
inactive: Potency [1] | Potency [2] | Potency [3] | Potency [4] | Potency [5]

Cc1ccc(C(NC(=O)C(C)C)c2cc([N+](=O)[O-])c3cccnc3c2O)cc1 (stereo not given)
active: Potency [1] 35.5 µM
inactive: Potency [2] | activation [3] 0.958% [at 17.1 µM, percent relative to cAMP agonist control] | Potency [4] | activity change, negative = inhibition [5] -17.2% [at 30.8 µM]

Cc1ccc(Cl)c2c1N[C@@H](c1ccc(C(=O)O)cc1)[C@H]1CC=C[C@@H]21
inactive: Potency [2] | Potency [3] | Potency [4] | Potency [5]
active: Potency [1] 84.9 µM

COc1ccc2ccccc2c1C(=O)/C=C\c1ccoc1
active: Potency [1] 42.6 µM
inactive: Potency [2] | Potency [3] | Potency [4] | Potency [5]

COc1cc(NS(=O)(=O)c2ccc(NC(=O)/C(=C/c3ccccc3Cl)NC(=O)c3ccccc3)cc2)nc(OC)n1
active: Potency [1] 84.9 µM
inactive: Potency [2] | Potency [3] | Potency [4] | Potency [5]

COc1ccc(-c2n[nH]c3c2C(c2ccc(Cl)cc2Cl)NC3=O)cc1 (stereo not given)
inactive: Potency [1] | Potency [2] | Potency [3] | Potency [4] | Potency [5]

Cc1cc(OC(C)C(=O)NCCc2c[nH]c3ccccc23)c2c(C)cc(=O)oc2c1 (stereo not given)
inactive: Potency [1] | Potency [2] | Potency [3] | Potency [4] | Potency [5]

CCOc1cccc(C(=O)N(Cc2ccc(F)cc2)Cc2ccco2)c1
inactive: Potency [1] | Potency [2] | Potency [3] | Potency [4] | Potency [5]

O=C(/C=C/c1ccco1)Nc1ccc(Cl)c(-c2nc3cc(Cl)ccc3o2)c1
active: Potency [1] 75.7 µM
inactive: Potency [2] | Potency [3] | Potency [4] | Potency [5]

O=C1Nc2ccccc2Nc2ncccc21
inactive: Potency [1] | Potency [2] | activation [3] -4.86% [at 17.1 µM, percent relative to cAMP agonist control] | Potency [4] | activity change, negative = inhibition [5] 0.957% [at 30.8 µM]

COc1ccc(C(=O)c2ccc(OC)c(OC)c2OC)cc1
inactive: Potency [1] | Potency [2] | Potency [3] | Potency [5]
active: Potency [4] 7.57 µM

COC(=O)c1c(SC)nc2ccccc2c1OCc1ccc(Br)cc1
inactive: Potency [1] | Potency [2] | Potency [3] | Potency [4] | Potency [5]

COc1ccc(NS(=O)(=O)c2ccc3[nH]c4c(c3c2)CCCCCC4)cc1
inactive: Potency [1] | Potency [2] | Potency [3] | outcome [4] inactive [at 12.7 µM] | Potency [5]

CCOC(=O)[C@@H](NC(=O)/C=C/[C@H]1O[C@@H](n2cc(C)c(=O)[nH]c2=O)C[C@@H]1O)C(C)C
inactive: Potency [1] | Potency [2] | Potency [3] | Potency [4] | Potency [5]

Cc1cn2c(=O)cc(COC(=O)c3ccc(NC(=O)C(C)Oc4ccccc4)cc3)nc2s1 (stereo not given)
inactive: Potency [1] | Potency [2] | Potency [3] | Potency [4] | Potency [5]

CC(C)Cn1c(N)c(C(=O)NCC2CCCO2)c2nc3ccccc3nc21 (stereo not given)
active: Potency [1] 21.3 µM
inactive: Potency [2] | Potency [3] | Potency [4] | Potency [5]

O=C(Cn1nnc2sc(-c3ccccc3)cc2c1=O)Nc1cccc(C(F)(F)F)c1
inactive: Potency [1] | Potency [2] | Potency [3] | Potency [4] | Potency [5]

COc1cc(S(=O)(=O)Nc2ccc(C)cc2)ccc1N=Cc1c(C)c(C#N)c(=O)n(C)c1O
inactive: Potency [1] | Potency [2] | Potency [3] | Potency [4] | Potency [5]

Cc1cc(-c2ccc(Br)s2)nc(-n2cccc2)n1
inactive: Potency [1] | Potency [2] | Potency [3] | Potency [4] | Potency [5]

Cc1nc(SCC(=O)N2CCCCCC2)[nH]c(=O)c1C
inactive: Potency [1] | Potency [2] | Potency [3] | Potency [4] | Potency [5]

CC1=NOC(=O)/C1=C\c1ccc(-c2cc(Cl)ccc2Cl)o1
active: Potency [1] 23.9 µM | Potency [4] 75.7 µM
inactive: Potency [2] | Potency [3] | Potency [5]

COC1C(CO)OC(n2c3c(Cl)cccc3c3c4c(c5c6cccc(Cl)c6[nH]c5c32)C(=O)NC4=O)C(O)C1O (stereo not given)
inactive: Potency [1] | Potency [2] | Potency [3] | Potency [4] | Potency [5]

COc1ccc(N(Cc2cccs2)C(=O)c2ccco2)cc1
inactive: Potency [1] | Potency [2] | Potency [3] | outcome [4] inactive [at 12.7 µM] | Potency [5]

CN1\C(=C/C=C/C=C/C=[N+](C)C)C(C)(C)c2ccccc21
active: Potency [1] 39.8 µM
inactive: Potency [2] | activation [3] 2.26% [at 17.1 µM, percent relative to cAMP agonist control] | Potency [4] | activity change, negative = inhibition [5] 43.3% [at 30.8 µM]

CCc1cc2c(-c3ccccc3)cc(=O)oc2cc1OCC(=O)NCC1CCC(C(=O)O)CC1 (stereo not given)
inactive: Potency [1] | Potency [2] | Potency [3] | Potency [4] | Potency [5]

COc1cccc(C(=O)C2=NN(C(C)=O)CC2c2ccco2)c1 (stereo not given)
inactive: Potency [1] | Potency [2] | Potency [3] | Potency [4] | Potency [5]

COC(CNC(=O)c1ccc2c3c(onc13)-c1ccccc1C2=O)OC
inactive: Potency [1] | Potency [4] | Potency [5]
active: Potency [2] 50.1 µM | Potency [3] 100 µM

CC(Oc1ccc(-c2nnco2)cc1)C(=O)N1CCOCC1 (stereo not given)
inactive: Potency [1] | Potency [2] | Potency [3] | Potency [4] | Potency [5]
